Experiment [1] is described as follows: qHTS for differential inhibitors of proliferation of Plasmodium falciparum line HB3 (AID 1886).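 Note: parasites grown with compound for 72 h before SYBR Green readout.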 Note: potency is the fitted concentration of half-maximal effect. The note with it: Potency: Plasmodium falciparum HB3 proliferation inhibition.
A short description of experiment [2]: qHTS Assay for Modulators of Human Peripheral Myelin Protein 22 (PMP22) Expression/Activity (AID 1967; active = well fitted curve in the direction sought with a large enough effect in the signal ratio; the % refers to the signal ratio). Put shortly: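 MSC80 mouse Schwann cells stably carrying Pmp22 promoter–green click beetle luciferase plus EF-alpha–red luciferase control were dosed for 24h at 37 °C. Dual-colour luminescence was filter-overlap corrected; %Activity came from green/red ratio versus untreated cells.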
(qHTS replaces the single test concentration by a dilution series.)

For experiment [3], the target named is Ferritin light chain (Equus caballus) (UniProt P02791). As to the kind of experiment: qHTS Validation Assay for Identification of Novel General Anesthetics (AID 2323). Note: series mostly up to about 77 µM. In outline:
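Competitive displacement of profluorescent 1-aminoanthracene (1-AMA, 50% saturated solution in PBS) from 10 uM horse-spleen apoferritin. Compounds incubated 10 min at room temperature; fluorescence read at 380 nm excitation/535 nm emission, normalized to free 1-AMA and complex, fitted with four-parameter Hill equation.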

In experiment [4] the target is ATP-dependent DNA helicase Q1 (Homo sapiens) (UniProt P46063). Description: qHTS Validation Assay for Inhibitors of RecQ-Like Dna Helicase 1 (RECQ1) (AID 2353). In outline: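 50 nM RECQ1T1 preincubated 15 min with compound in Tris pH 8.0 buffer with MgCl2, DTT, Tween-20 and 2.5 ug/ml poly(dI-dC); started with 200 nM TAMRA/BHQ-2 forked duplex and 2 mM ATP. Unwinding read as fluorescence (525/598 nm), two reads 2 h apart.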
Chain of ATP-dependent DNA helicase Q1 (Homo sapiens) (P46063 whole entry, looked up): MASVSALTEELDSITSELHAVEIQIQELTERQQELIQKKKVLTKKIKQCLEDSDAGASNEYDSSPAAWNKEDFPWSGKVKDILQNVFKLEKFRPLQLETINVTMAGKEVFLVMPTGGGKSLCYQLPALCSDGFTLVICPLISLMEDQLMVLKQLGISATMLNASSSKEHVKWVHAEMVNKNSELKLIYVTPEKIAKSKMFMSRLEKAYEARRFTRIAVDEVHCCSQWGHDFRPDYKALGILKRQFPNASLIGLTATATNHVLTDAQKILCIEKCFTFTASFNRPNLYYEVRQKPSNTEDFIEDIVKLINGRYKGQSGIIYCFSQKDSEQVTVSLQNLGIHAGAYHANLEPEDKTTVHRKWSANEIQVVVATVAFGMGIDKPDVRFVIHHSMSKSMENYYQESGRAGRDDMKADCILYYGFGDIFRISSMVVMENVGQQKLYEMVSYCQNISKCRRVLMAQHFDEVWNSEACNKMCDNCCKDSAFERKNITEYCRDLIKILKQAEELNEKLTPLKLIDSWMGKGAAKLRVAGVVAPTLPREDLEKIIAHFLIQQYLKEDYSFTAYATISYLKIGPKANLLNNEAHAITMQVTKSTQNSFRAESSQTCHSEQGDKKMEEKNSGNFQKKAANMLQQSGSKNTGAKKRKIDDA

In experiment [5] the target is RecQ-like DNA helicase BLM (Homo sapiens) (UniProt P54132). As to the kind of experiment: qHTS Validation Assay for Inhibitors of Bloom's syndrome helicase (BLM) (AID 2364). Put shortly: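 50 nM BLM preincubated 15 min at room temperature with compound in pH 8.0 Tris buffer containing 2.5 ug/ml poly(dI-dC); started with 200 nM TAMRA/BHQ-2 forked duplex and 2 mM ATP (final). Unwinding read as TAMRA fluorescence increase, two reads 2 h apart.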
Chain of RecQ-like DNA helicase BLM (Homo sapiens) (P54132 whole entry, looked up): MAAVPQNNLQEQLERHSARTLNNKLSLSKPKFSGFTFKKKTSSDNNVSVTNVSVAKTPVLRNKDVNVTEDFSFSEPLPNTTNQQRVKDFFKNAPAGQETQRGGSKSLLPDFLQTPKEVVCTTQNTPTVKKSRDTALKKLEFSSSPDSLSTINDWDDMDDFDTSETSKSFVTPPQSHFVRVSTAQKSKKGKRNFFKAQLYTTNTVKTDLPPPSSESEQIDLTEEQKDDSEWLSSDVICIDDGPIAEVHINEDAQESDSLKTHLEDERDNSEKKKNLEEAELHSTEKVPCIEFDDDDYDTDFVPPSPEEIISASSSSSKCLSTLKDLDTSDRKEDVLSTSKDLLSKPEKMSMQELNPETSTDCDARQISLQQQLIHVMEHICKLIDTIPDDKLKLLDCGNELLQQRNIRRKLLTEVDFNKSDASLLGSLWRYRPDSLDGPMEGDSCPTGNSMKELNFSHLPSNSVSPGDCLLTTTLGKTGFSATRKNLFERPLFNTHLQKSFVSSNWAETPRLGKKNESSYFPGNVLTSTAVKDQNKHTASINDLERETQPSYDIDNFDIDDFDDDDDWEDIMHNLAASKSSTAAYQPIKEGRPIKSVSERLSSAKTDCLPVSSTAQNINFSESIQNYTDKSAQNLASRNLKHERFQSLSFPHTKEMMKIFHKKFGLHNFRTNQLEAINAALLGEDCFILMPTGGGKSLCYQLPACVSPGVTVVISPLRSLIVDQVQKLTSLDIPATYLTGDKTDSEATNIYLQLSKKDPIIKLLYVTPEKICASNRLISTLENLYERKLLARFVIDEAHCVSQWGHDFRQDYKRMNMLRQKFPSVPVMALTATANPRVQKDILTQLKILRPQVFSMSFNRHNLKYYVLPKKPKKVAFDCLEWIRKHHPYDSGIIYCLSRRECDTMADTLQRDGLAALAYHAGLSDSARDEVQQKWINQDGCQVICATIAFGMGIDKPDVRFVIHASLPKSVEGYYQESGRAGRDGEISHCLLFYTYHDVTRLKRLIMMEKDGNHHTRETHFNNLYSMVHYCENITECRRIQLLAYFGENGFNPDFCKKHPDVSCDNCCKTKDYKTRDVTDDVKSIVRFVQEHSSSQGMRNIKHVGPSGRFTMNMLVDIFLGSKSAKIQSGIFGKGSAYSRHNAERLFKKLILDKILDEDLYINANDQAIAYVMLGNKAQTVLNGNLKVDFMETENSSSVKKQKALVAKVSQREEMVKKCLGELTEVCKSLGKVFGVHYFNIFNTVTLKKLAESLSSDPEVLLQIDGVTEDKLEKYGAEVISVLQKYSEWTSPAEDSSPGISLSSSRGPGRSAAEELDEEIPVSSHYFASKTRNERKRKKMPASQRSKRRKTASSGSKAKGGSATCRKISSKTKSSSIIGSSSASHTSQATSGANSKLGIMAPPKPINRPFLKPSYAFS

Experiment [6] in a line: Cytometric Cell-Based qHTS for Inhibitors of the mTORC1 Signaling Pathway in MEF (Tsc2-/-, p53-/-) Cells (AID 2660).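 Note: percent of cells above a phospho-rpS6 to PI ratio cutoff in each well; series mostly up to about 38 µM.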 Put shortly:
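Percent of cells positive for normalized phospho-S6 staining is reported, with the cutoff set from rapamycin (7.5 nM) versus DMSO wells. Tsc2-/-, p53-/- MEFs received compound for 24 hrs.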

Experiment [7] is described as follows: High Content Imaging Cell-Based qHTS for Inhibitors of the mTORC1 Signaling Pathway in MEF (Tsc2-/-, p53-/-) Cells (AID 2666).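 Note: percent of cells scored positive for phospho-rpS6 Ser235/236 immunostaining by imaging.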 Put shortly:
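Phospho-rpS6 (Ser235/236) immunofluorescence, normalized and scored as % positive cells using rapamycin and DMSO controls, was read in empty-vector Tsc2-/-, p53-/- MEFs after 24 h compound exposure at 37 C; propidium iodide counted cells.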

The nature of experiment [8]: High Content Imaging Cell-Based qHTS for Inhibitors of the mTORC1 Signaling Pathway in MEF Cells (AID 2667).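 Note: Tsc2-/- p53-/- MEFs stably re-expressing wild-type Tsc2 exposed 24 h; series mostly up to about 38 µM.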 In outline:
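WT MEFs (Tsc2-/-, p53-/- re-expressing Tsc2), in DMEM + 10% FBS, were treated with compound for 24 h at 37 C. Cells were then fixed and stained for phospho-rpS6 Ser235/236 with propidium iodide as cell count. Values are % positive cells, with thresholds set against rapamycin-treated cells.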

Experiment [9] in a line: Cytometry Cell-Based qHTS for Inhibitors of the mTORC1 Signaling Pathway in MEF cells (AID 2668).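 Note: Tsc2-/- p53-/- mouse embryonic fibroblasts stably re-expressing wild-type Tsc2; percent cells positive for phospho-rpS6 Ser235/236 relative to propidium iodide stain; series mostly up to about 38 µM.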 In outline:
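WT MEFs (Tsc2-/-, p53-/- stably re-expressing WT Tsc2) in DMEM + 10% FBS received compounds 24 hrs after plating, for 24 hrs at 37 degree Celsius. Fixed cells stained with Alexa-488 anti-phospho-rpS6 Ser235/236 and propidium iodide; laser-scanning cytometry read-out.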

Experiment [10] is described as follows: Validation screen for inhibitors of Lassa infection (AID 463096; calls by dose curve).
A short description of experiment [11]: Validation screen for small molecules that induce DNA re-replication in MCF 10A normal breast cells (AID 463097). Note: nearly all actives have a fitted effect of over 60% in size. Put shortly: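 Readout: Hoechst nuclear fluorescence intensity, 405 ex / 500-530 em, by scanning plate imager; re-replication scored as increase in nuclei with elevated DNA content. Cells exposed to compound 48 hr, 37 C, 5% CO2 beforehand.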
Experiment [12] deals with Ubiquitin carboxyl-terminal hydrolase 2 (Homo sapiens) (UniProt O75604). Description: qHTS Validation Assay for Inhibitors of Ubiquitin-specific Protease USP2a Using CHOP2 as the Reporter (AID 463106). Put shortly:
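USP2 core (10 nM final) was preincubated with compound 30 min at RT in pH 8.0 Tris/CaCl2/beta-ME/CHAPS buffer. Ub-CHOP2 and reporter substrate (25 nM final each) were then added, with fluorescence (Ex 485/Em 531) read after 60 min. Data were normalized to NEM full inhibition and fitted to concentration-response curves.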

The target of experiment [13] is DNA polymerase III PolC-type (Bacillus subtilis (strain 168)) (UniProt P13267). As to the kind of experiment: qHTS Validation Assay for the Inhibitors of DNA Replication in Gram-Positive Bacteria (AID 485295).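 Note: PicoGreen fluorescence of double-stranded DNA made on primed circular M13 template; series mostly up to about 57 µM.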 Put shortly: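 Reconstituted B. subtilis holoenzyme (Pol III, beta clamp, SSB, primase) was preincubated with compound at room temperature, then given single-stranded circular M13Gori plus dNTPs and NTPs. EDTA-containing PicoGreen stopped the reaction, and dsDNA product was read by fluorescence.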
Chain of DNA polymerase III PolC-type (Bacillus subtilis (strain 168)) (P13267 whole entry, looked up): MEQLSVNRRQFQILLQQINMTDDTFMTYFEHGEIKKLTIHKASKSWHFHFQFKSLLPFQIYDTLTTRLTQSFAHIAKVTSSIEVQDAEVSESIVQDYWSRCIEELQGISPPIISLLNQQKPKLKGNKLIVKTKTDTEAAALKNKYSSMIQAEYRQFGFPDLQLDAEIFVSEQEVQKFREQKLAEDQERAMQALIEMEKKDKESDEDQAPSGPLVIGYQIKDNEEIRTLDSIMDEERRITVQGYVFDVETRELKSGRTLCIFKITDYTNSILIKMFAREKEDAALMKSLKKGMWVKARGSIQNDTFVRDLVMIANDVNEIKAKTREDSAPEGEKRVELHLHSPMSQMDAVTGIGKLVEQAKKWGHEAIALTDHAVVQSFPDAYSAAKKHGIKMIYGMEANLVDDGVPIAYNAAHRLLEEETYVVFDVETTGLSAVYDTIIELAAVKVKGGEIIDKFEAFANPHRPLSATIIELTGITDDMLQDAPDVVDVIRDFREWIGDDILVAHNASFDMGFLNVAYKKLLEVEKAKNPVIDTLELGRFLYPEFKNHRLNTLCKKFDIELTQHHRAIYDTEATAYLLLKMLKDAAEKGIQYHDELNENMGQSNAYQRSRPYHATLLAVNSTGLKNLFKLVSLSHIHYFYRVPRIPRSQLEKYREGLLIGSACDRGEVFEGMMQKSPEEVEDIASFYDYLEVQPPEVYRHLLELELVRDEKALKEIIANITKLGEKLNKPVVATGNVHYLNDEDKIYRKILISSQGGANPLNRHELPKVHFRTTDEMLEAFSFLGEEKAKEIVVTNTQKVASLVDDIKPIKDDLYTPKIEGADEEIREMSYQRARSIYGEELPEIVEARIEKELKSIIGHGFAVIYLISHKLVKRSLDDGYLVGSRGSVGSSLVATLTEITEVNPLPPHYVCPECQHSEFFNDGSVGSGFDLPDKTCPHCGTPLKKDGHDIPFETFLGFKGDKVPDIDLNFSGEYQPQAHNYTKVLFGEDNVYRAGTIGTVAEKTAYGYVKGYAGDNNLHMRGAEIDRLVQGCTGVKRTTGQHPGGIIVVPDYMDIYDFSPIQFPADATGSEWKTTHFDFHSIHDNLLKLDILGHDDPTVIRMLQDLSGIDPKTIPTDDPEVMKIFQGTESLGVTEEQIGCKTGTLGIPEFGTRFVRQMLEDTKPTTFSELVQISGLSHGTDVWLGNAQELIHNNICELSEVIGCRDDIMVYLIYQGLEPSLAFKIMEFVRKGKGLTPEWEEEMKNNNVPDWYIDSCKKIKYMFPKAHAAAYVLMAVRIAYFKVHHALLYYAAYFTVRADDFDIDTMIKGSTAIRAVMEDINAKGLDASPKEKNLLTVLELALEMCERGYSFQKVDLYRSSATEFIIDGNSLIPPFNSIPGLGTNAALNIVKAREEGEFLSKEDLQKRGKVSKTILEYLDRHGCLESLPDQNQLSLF

In experiment [14] the target is Tumor susceptibility gene 101 protein (Homo sapiens) (UniProt Q99816). Description: qHTS Validation Assay for Iinhibitors of HIV-1 Budding by Blocking the Interaction of PTAP/TSG101 (AID 485342; calls by dose curve). Put shortly: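 Tsg101 binding domain (10 uM final) in pH 7.5 HEPES/NaCl/Tween 20/EDTA/TCEP buffer was mixed with pin-transferred compounds, then FITC-labeled PTAP peptide (50 nM final) was added; after 20 min at r.t., fluorescence polarization was read.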

The nature of experiment [15]: qHTS Validation Assay to Find Inhibitors of Chronic Active B-Cell Receptor Signaling (AID 485345; active = well fitted curve in the direction sought with a large enough effect in the main read-out, with a control signal flat, not every such curve was filed as active). In outline:
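TMD8 ABC-DLBCL cells stably carrying doxycycline-inducible IkappaBalpha–green luciferase fusion plus unfused red luciferase; compounds 46 uM to 3 nM, 4 h at 37C with doxycycline. Corrected green/red luminescence ratio normalized to 10 uM MG-132 and basal cell wells; curves fitted.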

The target of experiment [16] is ATP-dependent 6-phosphofructokinase (Trypanosoma brucei brucei) (UniProt O15648). As to the kind of experiment: qHTS Validation Assay to Find Inhibitors of T. brucei phosphofructokinase (AID 485368). In outline: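 Activity was normalized between 1x (1.25 nM) PFK wells as no inhibition and enzyme-free wells as full inhibition, from luminescence after ADP-Glo detection of ADP made from 0.5 mM F6P and 0.1 mM ATP over 45 min.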
Chain of ATP-dependent 6-phosphofructokinase (Trypanosoma brucei brucei) (O15648 whole entry, looked up): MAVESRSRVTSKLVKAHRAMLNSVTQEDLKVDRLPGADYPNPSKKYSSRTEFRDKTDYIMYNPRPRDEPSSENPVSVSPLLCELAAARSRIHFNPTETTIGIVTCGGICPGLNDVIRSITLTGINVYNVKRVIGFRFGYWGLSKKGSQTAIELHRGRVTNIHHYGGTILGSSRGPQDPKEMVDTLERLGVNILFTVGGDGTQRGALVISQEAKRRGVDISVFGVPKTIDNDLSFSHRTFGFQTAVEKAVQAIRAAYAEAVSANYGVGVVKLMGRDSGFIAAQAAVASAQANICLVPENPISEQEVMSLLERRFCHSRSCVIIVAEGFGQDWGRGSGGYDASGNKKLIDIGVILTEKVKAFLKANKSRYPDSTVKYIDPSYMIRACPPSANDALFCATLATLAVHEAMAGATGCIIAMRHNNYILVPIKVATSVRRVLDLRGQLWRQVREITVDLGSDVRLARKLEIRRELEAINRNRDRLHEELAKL

Experiment [17] has as its target Beta-2 adrenergic receptor (Homo sapiens) (UniProt P07550). Description: qHTS validation assay of beta-arrestin-biased ligands of beta2-adrenergic receptor (AID 485366). Put shortly:
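Luminescence from a tTA-responsive luciferase, induced when recombinant beta-arrestin is recruited to recombinant beta2-AR, served as the agonism signal. Cells were exposed to compound for 18 hr at 37 degrees C; titrations spanned up to 46 microM.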

In experiment [18] the target is Endonuclease 4 (Escherichia coli (strain K12)) (UniProt P0A6C1). Description: Counterscreen for APE1 Inhibitors: qHTS Assay for Inhibitors of Endonuclease IV (AID 2565). Put shortly: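 E. coli EndoIV at 2 nM final, preincubated 15 min at room temperature with compound, then 50 nM TAMRA/BHQ-2 THF abasic-site duplex added. Buffer: 50 mM Tris-HCl pH 7.5, 50 mM NaCl, 2 mM MgCl2, 1 mM DTT, 0.01% Tween-20. Kinetic fluorescence increase, third minus first read.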
(In general: Counterscreens check selectivity or assay interference.)

For experiment [19], the target named is DNA repair nuclease/redox regulator APEX1 (Homo sapiens) (UniProt P27695). As to the kind of experiment: Confirmation qHTS Assay for Inhibitors of the Human Apurinic/apyrimidinic Endonuclease 1 (APE1) (AID 2572).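 Note: fluorescence gain from purified APE1 cutting a TAMRA/BHQ-2 THF abasic duplex; nearly all actives have a fitted effect of over 30% in size.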 Put shortly: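 Enzyme preincubated 15 min at room temperature with compound; reaction started with 50 nM final double-stranded THF abasic-site substrate (5'-TAMRA, 3'-BHQ-2). Fluorescence read kinetically (525/598 nm); third-minus-first read difference gives reaction progress.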

Inconclusive results are not listed. Some of the results follow. Activity calls are given as the source filed them. Unless noted, calls come from the whole dose curve; as a rule, active = well fitted curve in the direction sought with a large enough effect; inconclusive = small, poorly fitted or top-dose-only effect, or another doubt; inactive = no such curve, though single readings can be large; an effect the other way counts as inactive or inconclusive.

Chain of Ferritin light chain (Equus caballus) (P02791 2-175 limits assumed): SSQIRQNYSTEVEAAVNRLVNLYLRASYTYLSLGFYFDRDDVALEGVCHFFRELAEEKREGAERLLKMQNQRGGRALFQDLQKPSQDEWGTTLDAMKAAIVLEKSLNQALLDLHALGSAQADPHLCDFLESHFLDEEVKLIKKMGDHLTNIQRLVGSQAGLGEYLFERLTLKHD
Chain of Ubiquitin carboxyl-terminal hydrolase 2 (Homo sapiens) (O75604 whole entry, looked up): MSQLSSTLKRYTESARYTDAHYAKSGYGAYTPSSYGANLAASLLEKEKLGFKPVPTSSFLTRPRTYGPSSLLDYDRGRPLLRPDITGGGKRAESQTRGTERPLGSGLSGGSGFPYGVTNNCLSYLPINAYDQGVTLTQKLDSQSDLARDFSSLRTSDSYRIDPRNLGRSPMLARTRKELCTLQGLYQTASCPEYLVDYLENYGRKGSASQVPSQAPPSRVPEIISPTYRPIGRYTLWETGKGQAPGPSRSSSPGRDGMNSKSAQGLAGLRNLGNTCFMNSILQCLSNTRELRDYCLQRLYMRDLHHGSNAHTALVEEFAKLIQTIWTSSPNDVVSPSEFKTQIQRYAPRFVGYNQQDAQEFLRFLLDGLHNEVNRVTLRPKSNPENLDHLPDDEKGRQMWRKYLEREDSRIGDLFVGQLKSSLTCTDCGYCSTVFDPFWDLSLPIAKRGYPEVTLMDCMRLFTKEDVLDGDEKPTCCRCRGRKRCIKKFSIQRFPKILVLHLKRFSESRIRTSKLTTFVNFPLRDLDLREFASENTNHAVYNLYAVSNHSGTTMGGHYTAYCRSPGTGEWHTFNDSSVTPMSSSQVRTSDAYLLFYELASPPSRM

For `Clc1ccc(N2CC3CCC(C2)N3)nn1`, the Potency entry in experiment [1], in [4], in experiment [5], in [6], in experiment [7] and in [8] was “inactive” each time. Besides, the Potency result in experiment [9], in experiment [10], in [11], in experiment [12], in experiment [13] and in [15] was “inactive” throughout. Also, in experiment [16], the Potency result was “inactive”. For the same molecule, the molecule was called inactive in experiment [2], in experiment [3] and in experiment [14].
For the molecule `C#CCN[C@H](C)Cc1ccccc1`, the Potency result in [1], in experiment [4], in experiment [5], in experiment [6], in [8] and in [9] was “inactive” in each case. For the same molecule, the Potency entry in experiment [10], in experiment [11], in experiment [12], in experiment [13], in [15] and in experiment [16] was “inactive” in each case. In addition, the molecule was classed as inactive in experiment [2] and in experiment [3].
Turning to `N[C@@]1(C(=O)O)CC[C@@H](C(=O)O)C1`, the Potency entry in experiment [1], in experiment [4], in experiment [7], in experiment [8], in [10] and in experiment [11] was “inactive” each time. For the same molecule, the Potency entry in experiment [12], in experiment [13] and in [15] was “inactive” in each case. Also, the outcome in experiment [2], in [3], in experiment [14] and in experiment [17] was inactive.
Consider `CC(Cc1ccc(OCC(=O)O)cc1)NCC(O)c1cccc(Cl)c1` (centres undefined), for which the Potency entry in experiment [1], in [4], in experiment [8], in [9], in experiment [10] and in experiment [11] was “inactive” in each case. Further, the Potency entry in experiment [12], in experiment [13], in experiment [15] and in experiment [16] was “inactive” each time. Further, the call in experiment [2], in experiment [3], in experiment [14] and in experiment [17] was inactive.
Regarding `O=C1C=CC(=O)C=C1`, the Potency result in experiment [1], in experiment [4], in experiment [6], in experiment [8], in experiment [10] and in [11] was “inactive” in each case. Further, the Potency entry in experiment [12], in experiment [13] and in experiment [15] was “inactive” throughout. For the same molecule, the outcome in experiment [2], in experiment [3] and in experiment [17] was inactive.
Turning to `CCCN(CCC)[C@H]1CCc2c(F)ccc(O)c2C1`, in experiment [1], the Potency is 1410 nM (active). Further, the outcome in experiment [3], in experiment [14] and in experiment [17] was inactive. Besides, the Potency entry in [4], in experiment [5], in [6], in [7], in experiment [8] and in [9] was “inactive” each time. For the same molecule, the Potency result in [10], in [11], in experiment [12], in experiment [13], in experiment [15] and in experiment [16] was “inactive” in each case.
On to `C[C@H](Cc1ccc2c(c1)OC(C(=O)O)(C(=O)O)O2)NC[C@H](O)c1cccc(Cl)c1`, for which the Potency entry in [1], in experiment [4], in experiment [5], in [7], in experiment [8] and in experiment [9] was “inactive” in each case. In addition, the Potency result in experiment [10], in experiment [11], in experiment [12], in experiment [13] and in experiment [15] was “inactive” each time. Also, the molecule was classed as inactive in [2] and in [3].
With `CC(=O)NBr`, the Potency result in experiment [1], in experiment [4], in [5], in experiment [6], in [7] and in experiment [8] was “inactive” each time. The Potency entry in [10], in experiment [11], in experiment [12], in experiment [13], in experiment [15] and in [16] was “inactive” each time. Also, the outcome in [2], in experiment [3], in [18], in experiment [19], in [14] and in experiment [17] was inactive.
For `C/C(O)=C(\C#N)C(=O)Nc1cc(Br)ccc1Br`, the Potency result in [1], in experiment [4], in experiment [7], in experiment [8], in experiment [9] and in experiment [10] was “inactive” in each case. In addition, the Potency entry in experiment [11], in [12] and in experiment [13] was “inactive” in each case. Also, the call in experiment [2], in experiment [3], in experiment [14] and in [17] was inactive.
